Screens: PubChem BioAssay, The Scripps Research Institute Molecular Screening Center
GPR151 ag = activates the human receptor GPR151 | hit rate 1% among 650,000 | AID 1508602 | Q8TDV0 | activation, % at 11.2 µM | PathHunter beta-arrestin GPR151 cells, luminescence; in the data active means activation above about 4.9%
Target sequence (Q8TDV0 whole entry, looked up): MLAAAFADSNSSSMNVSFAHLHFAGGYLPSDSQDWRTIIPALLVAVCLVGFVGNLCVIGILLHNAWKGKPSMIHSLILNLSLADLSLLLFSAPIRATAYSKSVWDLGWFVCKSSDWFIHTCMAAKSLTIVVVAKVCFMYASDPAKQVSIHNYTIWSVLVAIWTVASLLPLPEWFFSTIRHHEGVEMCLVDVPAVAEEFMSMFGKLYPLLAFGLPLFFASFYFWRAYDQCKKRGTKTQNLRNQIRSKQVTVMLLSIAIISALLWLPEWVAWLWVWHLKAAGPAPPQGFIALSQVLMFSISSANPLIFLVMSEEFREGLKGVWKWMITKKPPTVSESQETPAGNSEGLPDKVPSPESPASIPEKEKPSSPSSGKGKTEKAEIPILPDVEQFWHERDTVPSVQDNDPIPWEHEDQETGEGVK
TEAD-YAP block = TEAD-YAP interaction inhibition; HEK-TIYL cells, TEAD-Gal4/YAP UAS-luciferase luminescence; inhibition, % at 9.12 µM; hit rate 1.4% among 640,000; AID 1259422; in the data active means inhibition above about 32%
MITF inh = blocks human microphthalmia-associated transcription factor. hit rate 0.91% among 650,000. AlphaScreen MITF homodimerization, bead proximity signal. AID 1259374. O75030. inhibition, % at 2.6 µM; in the data active means inhibition above about 50%
FBW7 act = activators of human E3 ligase FBW7 | Q969H0 | AlphaScreen FBW7–phospho-cyclin E peptide binding, activator screen | normalized activity (activation), % at 26.1 µM | hit rate 0.13% among 650,000; in the data active means normalized activity above about 1.9%;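 further: purified mutant Fbw7 with reduced substrate affinity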
Each line names hits and unclear results; the compound was inactive in the other large screens. Shown are actives, neighbours in structure and some others; about 3.5% of the full set was active somewhere.

O=C(O)CCCCCN1C(=O)/C(=C\c2ccccn2)SC1=S	FBW7 act 1.9
Cc1cc(C)cc(Nc2nc(-c3cccc(C)c3)nc3ccccc23)c1	none
Clc1nc(Cl)nc(Nc2ccccc2)n1	FBW7 act 2.2
O=C(NCc1ccc(F)cc1)c1ccc(N2CC3CC(C2)c2cccc(=O)n2C3)c(NC(=O)c2ccc(F)cc2)c1 (stereo not drawn)	TEAD-YAP block 84
COc1ccccc1C(=O)N1CCN(c2cccc(C)c2C)CC1	TEAD-YAP block 47
O=C(Nc1ccc(Br)cc1)c1ccc(F)c(S(=O)(=O)NCc2cccs2)c1	TEAD-YAP block 60
C/C(=N\N=C1\NC(=O)C(CC(=O)Nc2ccc(C)c(Cl)c2)S1)c1ccco1 (stereo not drawn)	none
COc1ccc(/C=C/C(=O)Nc2nc(CN3CCc4ccccc4C3)cs2)cc1OC	TEAD-YAP block 45
Cc1ccc2cc3c(nc2c1C)OC(C)C(=O)N(Cc1ccco1)C3 (stereo not drawn)	TEAD-YAP block 56
CCC(C)N1C(=O)S/C(=C/c2cc(C)n(-c3ccccn3)c2C)C1=O (stereo not drawn)	TEAD-YAP block 41
O=C(NCCc1ccc(F)cc1)c1ccccc1Br	none
CCCCCNC(=O)c1c[nH]c2ccc(S(=O)(=O)N(C)c3cccc(C)c3)cc2c1=O	none
Cc1ccc(-c2cnn3c(N4CCC[C@H]4CO)ccnc23)cc1	TEAD-YAP block 96
CC(=C\c1ccco1)/C=C1/SC(=S)N(CC(=O)O)C1=O	MITF inh 53.9
O=C1C=C(NCc2ccccc2)c2ccccc2C1=O	TEAD-YAP block 51
CCOC(=O)c1c(NC(=O)/C(C#N)=C/c2cccnc2)sc2c1CCCC2	none
CCC(C)(C)NS(=O)(=O)c1ccc2[nH]c3c(c2c1)CCCC3	none
O=C(N/N=C/c1cccc(O)c1)c1n[nH]c2c1CCC2	TEAD-YAP block 46
COc1cc2nc(CN3CCN(c4ccccn4)CC3)[nH]c(=O)c2cc1OC	TEAD-YAP block 73
Cc1ccc(-n2nnnc2Sc2ccc([N+](=O)[O-])cc2C#N)cc1	TEAD-YAP block 45
COc1cccc(/C=N\NC(=O)c2c(C)nc3cc(C)ccn23)c1O	TEAD-YAP block 77.6
CC(=O)c1cn(CC(=O)NCCOc2ccc(Cl)cc2)c2ccccc12	TEAD-YAP block 39.7
COc1cc(-c2cc(C(=O)Nc3cc(C)[nH]n3)c3ccccc3n2)cc(OC)c1OC	TEAD-YAP block 33
Cc1cccnc1C(NC(=O)C1CCN(C(=O)c2cccs2)CC1)c1ccccc1 (stereo not drawn)	none
O=C(COC(=O)C1CC(=O)N(Cc2ccccc2)C1)Nc1ccc(SC(F)F)cc1 (stereo not drawn)	none
O=[N+]([O-])c1ccc(S(=O)(=O)N2CCN(Cc3ccccc3)CC2)cc1	none
Cc1nccn1CC(=O)N/N=C/c1ccc(O)cc1	none
Cn1c(SCC#N)nnc1-c1cccc([N+](=O)[O-])c1	TEAD-YAP block 32
Cc1cccc(Nc2cc(N3CCOCC3)c3noc4c3c2C(=O)c2ccccc2-4)c1	none
CC(=O)NC(CC(=O)OCC(=O)Nc1ccc(OC(F)(F)F)cc1)c1ccccc1 (stereo not drawn)	none
Cc1ccc(NC(=O)COc2ccc(Cl)cc2Cl)cc1NC(=O)COc1ccc(Cl)cc1Cl	none
CC(C)NCCCOc1ccc2ccccc2c1Br	TEAD-YAP block 40.0
CC(=O)N/C(=C\c1ccccc1)C(=O)OCc1ccc(Cl)cc1Cl	none
c1cc(-c2cncc(N3CCOCC3)c2)nc(Nc2ccc(-n3cncn3)cc2)n1	none
CCN1CCN(C/C=C/c2ccc(N(C)C)cc2)CC1	none
O=C(c1ccc(-c2nnc(-c3ccccc3)o2)cc1)N1CCCCC1	TEAD-YAP block 51
COc1ccccc1N1CCN(c2ncnc3c2cnn3-c2cccc(C)c2)CC1	none
Cc1ccsc1/C=C1\CCc2ccccc2C1=O	TEAD-YAP block 68
CC(C)N1CCN(c2ncn(-c3ccc(Nc4ncc5ccc(-c6cnn(C)c6)c(Cl)c5n4)cc3)n2)CC1	TEAD-YAP block 90
Cn1cc(-c2nc(Nc3ccc(-n4cnc(N5CCC(O)CC5)n4)cc3)ncc2F)cn1	TEAD-YAP block 85
O=S(=O)(Cc1ccccc1)N1CCN(c2ccc(F)cc2)CC1	none
O=C(NCc1ccccc1)c1ccnc(-c2cccs2)c1	none
O=C(CCC1CCCC1)N1CCN(c2ccc(N3CCOCC3)nn2)CC1	none
CCOC(=O)c1sc2ncnc(Nc3ccc(C)cc3Br)c2c1C	TEAD-YAP block 58.8
Brc1ccc(/C=N/n2cnnc2)cc1	none
Cc1cc(=O)[nH]c(N/N=C/c2c(O)ccc3ccccc23)n1	TEAD-YAP block 89, MITF inh 62
c1ccc2c(c1)Cc1cc(-c3csc(Cc4nc(-c5ccc6c(c5)Cc5ccccc5-6)cs4)n3)ccc1-2	none
Cc1ccc(-n2c(C)cc(C(=O)COC(=O)c3ccc[nH]c3=O)c2C)cc1	none
Cc1cccc(-c2noc(CN(C)S(=O)(=O)c3ccc(Cl)cc3)n2)c1	none
CN(c1c(-c2ccc3c(c2)OCC(=O)N3)c(=O)c1=O)C1CCCCC1	none
COc1cc2nc(Nc3ccc(-n4ccnc4)cc3)nc(NCc3cccc(C(F)(F)F)c3)c2cc1OC	none
c1cc(N2CCOCC2)ccc1-c1csc(-c2ccc3c(c2)OCCO3)n1	none
COC(=O)c1c(C)oc2ccc(NS(=O)(=O)c3ccc(C)cc3C)cc12	TEAD-YAP block 46
CC(C)n1c(Nc2ccnn2C)nc2c(NCCO)ncnc21	none
CN1CCN(C2=CC(=[N+]3CCCCC3)CC(C)(C)C2)CC1	none
C=CCn1c(SCC(=O)Nc2cc(Cl)ccc2O)nnc1-c1ccccc1O	none
NNC(=O)C(Cc1cnc[nH]1)NC(=O)C1CCC(=O)N1 (stereo not drawn)	none
COc1ccc(CC(=O)N2CCC(c3nc(C)ncc3-c3ccncc3)CC2)cc1	FBW7 act 2.4
CC(C)n1cnc2c(Nc3ccc(N4CCOCC4)cc3)nc(Nc3cnccn3)nc21	TEAD-YAP block 32
Cc1ccc2nc(Nc3ccc(C(=O)Nc4ccc(Cl)cc4C(=O)c4ccccc4)cc3)nc(-c3ccccc3)c2c1	none
COc1cc(C=O)ccc1OCc1ccc(C(=O)O)cc1	none
O=C(Nc1sc2c(c1C(=O)O)CCCCC2)c1ccccc1	TEAD-YAP block 46
O=C(Nc1ccc2oc(-c3ccccc3)nc2c1)c1cc([N+](=O)[O-])ccc1Br	TEAD-YAP block 36.0
CC1CCCN(c2cc(NCCN(C)CCO)c3c4c(onc24)-c2ccccc2C3=O)C1 (stereo not drawn)	TEAD-YAP block 39, MITF inh 61
O=C(Nc1ccc(Oc2ccccc2)cc1)c1ccc(F)c(S(=O)(=O)N2CCC3(CC2)OCCO3)c1	TEAD-YAP block 61
COc1cc(Nc2nc(Nc3ccc(C(F)(F)F)cc3)nc3c2ncn3-c2ccsc2)cc(OC)c1OC	none
COc1cc(OC)c(OC)cc1CN1CCN(c2ccc(F)cc2)CC1	none
COc1ccc2c(c1)sc1ncc(C(=O)N3CC(C)CC(C)C3)c(=O)n12 (stereo not drawn)	none
COc1cccc2c(SCC(=O)Nc3ccc4c(c3)OCCO4)nccc12	TEAD-YAP block 51
Cn1cc(-c2ccc3cnc(Nc4ccc(-n5cnc(N6CCOCC6)n5)cc4)nc3c2Cl)cn1	TEAD-YAP block 56
CCS(=O)(=O)c1ncc(Cl)c(C(=O)Nc2ccccc2C(F)(F)F)n1	TEAD-YAP block 35
